Assay [1] can be described thus: optical density shifts of acrAB sulA E. coli – strain DRC41, OD650, 48 h, E. coli filamentation inducer project, primary screen (AID 1152).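 Also: E. coli MC1000 strain DRC41 lacking acrAB efflux pump and sulA.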 To be noted: higher = more signal, called active from +8 up or from −8 down.
A short description of assay [2]: probe aLefty1 binding on compound microarray – biochemical, small-molecule microarray, 635/667 nm fluorescence, primary screen (AID 1153).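 Also: score merges spot fluorescence with signal-to-noise ratio from the scanned slide images.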 The conditions noted are these: higher = more signal.
Assay [3] is described as follows: plasmodial surface anion channel blockers, osmotic lysis – cell-based, P. falciparum Indochina, OD700, 1 h, primary screen (AID 1154). To be noted: P. falciparum Indochina infected RBC osmotic lysis, higher = more signal, called active from +8 up or from −8 down.
The nature of assay [4]: plasmodial surface anion channel blockers, osmotic lysis – cell-based, P. falciparum Indochina, OD700, 2 h, primary screen (AID 1155).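 Also: lysis reports solute entry through the parasite surface anion channel PSAC.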 The conditions noted are these: P. falciparum Indochina infected erythrocytes, higher = more signal, called active from +8 up or from −8 down.
Assay [5] can be described thus: changes in parasitized red cell lysis, either direction – P. falciparum Indochina, OD700, 3 h, PSAC antagonist project, primary screen (AID 1156). To be noted: P. falciparum-infected erythrocytes, osmotic lysis, higher = more signal, called active from +8 up or from −8 down.
Assay [6] can be described thus: plasmodial surface anion channel blockers, osmotic lysis – cell-based, P. falciparum Indochina, OD700, 18 h, primary screen (AID 1157). To be noted: P. falciparum Indochina infected erythrocytes, osmotic lysis OD700, 18 h; higher = more signal, called active from +8 up or from −8 down.
Assay [7] can be described thus: S6 kinase pathway phospho-S6 level changes – cell-based, A549, cytoblot, luminescence, serum-stimulated, primary screen (AID 1158).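 Also: serum-stimulated A549 lung adenocarcinoma cells; signal is phosphorylated S6 detected by cytoblot immunostaining with HRP secondary.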 To be noted: 5 h, higher = more signal.
Assay [8] deals with NADPH oxidase 2 (Homo sapiens) (UniProt P04839). The assay can be described thus: compounds shifting NOX2 Amplex Red fluorescence – cell-based, HEK293-NOX2, PMA-stimulated, NOX inhibitor project, primary screen (AID 1159). Also: test concentration not given here. To be noted: 45 min, higher = more signal, called active from +8 up or from −8 down.
Assay [9] deals with NADPH oxidase 4 (Homo sapiens) (UniProt Q9NPH5). The assay can be described thus: compounds shifting NOX4 Amplex Red fluorescence – cell-based, HEK293-NOX4, tetracycline-induced, NOX inhibitor project, primary screen (AID 1160). To be noted: HEK293-NOX4, Amplex Red H2O2 fluorescence, 45 min; higher = more signal, called active from +8 up or from −8 down.
For assay [10], the target named is NADPH oxidase 5 (Homo sapiens) (UniProt Q96PH1). The assay can be described thus: compounds shifting NOX5 Amplex Red fluorescence – cell-based, HEK293-NOX5, NOX inhibitor project, primary screen (AID 1161). To be noted: HEK293-NOX5, ionomycin, 45 min, higher = more signal.
A short description of assay [11]: compound effects on lung adenocarcinoma cell viability – A549, calcein-AM fluorescence, 48 h, basal, profiling panel (AID 1162). Also: test concentration not given here. The conditions noted are these: higher = more signal.
Assay [12] can be described thus: compound effects on differentiated 3T3-L1 adipocyte viability – cell-based, 3T3-L1 adipocytes, calcein-AM fluorescence, 48 h, basal, profiling panel (AID 1163). Also: test concentration not given here. To be noted: 3T3-L1 adipocytes viability, higher = more signal.
The nature of assay [13]: compound effects on hepatocellular carcinoma cell viability – HepG2, calcein-AM fluorescence, 48 h, basal, profiling panel (AID 1164). Also: test concentration not given here. To be noted: higher = more signal.
Assay [14] in a line: compound effects on multiple myeloma cell viability – MM1S, calcein-AM fluorescence, 48 h, basal, profiling panel (AID 1165).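 Also: viability of MM1S multiple myeloma cells under basal unstimulated conditions; test concentration not given here.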 To be noted: higher = more signal.
Assay [15] can be described thus: calcein-AM signal in unstimulated myeloma cells – cell-based, calcein-AM fluorescence, 48 h, PK04 Diversity Set, profiling panel (AID 1166).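 Also: cells grown under basal conditions without added stimulus; test concentration not given here.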 The conditions noted are these: RPMI8226 myeloma viability, higher = more signal.
A short description of assay [16]: JC-1 mitochondrial signal, unstimulated HepG2 cells – cell-based, JC-1 fluorescence, 24 h, 100 nL compound, profiling panel (AID 1167). Also: test concentration not given here. To be noted: HepG2 mitochondrial potential, higher = more signal.
A short description of assay [17]: JC-1 mitochondrial signal, unstimulated adipocytes – cell-based, JC-1 fluorescence, 3T3-L1 adipocytes, 24 h, 100 nL compound, profiling panel (AID 1168). Also: test concentration not given here. To be noted: JC-1 mitochondrial fluorescence, higher = more signal, called active from +8 up or from −8 down.
The nature of assay [18]: JC-1 mitochondrial signal, unstimulated myeloma cells – cell-based, JC-1 fluorescence, RPMI8226, 24 h, 100 nL compound, profiling panel (AID 1169). Also: test concentration not given here. The conditions noted are these: JC-1 mitochondrial potential fluorescence, higher = more signal.
Assay [19] can be described thus: JC-1 mitochondrial signal, unstimulated MM1S myeloma – cell-based, JC-1 fluorescence, 24 h, 100 nL compound, profiling panel (AID 1170). Also: test concentration not given here. To be noted: MM1S mitochondrial potential, higher = more signal.
Assay [20] in a line: resazurin metabolic signal in A549 cells – cell-based, resazurin fluorescence, 24 h, PK04 Diversity Set, profiling panel (AID 1171). Also: test concentration not given here. The conditions noted are these: A549 viability, higher = more signal, called active from +8 up or from −8 down. For orientation: Resazurin is reduced to fluorescent resorufin, in cell work by metabolically active cells.

Active and inactive are the calls of the source.

NADPH oxidase 5 (Homo sapiens), sequence (Q96PH1 whole entry, looked up): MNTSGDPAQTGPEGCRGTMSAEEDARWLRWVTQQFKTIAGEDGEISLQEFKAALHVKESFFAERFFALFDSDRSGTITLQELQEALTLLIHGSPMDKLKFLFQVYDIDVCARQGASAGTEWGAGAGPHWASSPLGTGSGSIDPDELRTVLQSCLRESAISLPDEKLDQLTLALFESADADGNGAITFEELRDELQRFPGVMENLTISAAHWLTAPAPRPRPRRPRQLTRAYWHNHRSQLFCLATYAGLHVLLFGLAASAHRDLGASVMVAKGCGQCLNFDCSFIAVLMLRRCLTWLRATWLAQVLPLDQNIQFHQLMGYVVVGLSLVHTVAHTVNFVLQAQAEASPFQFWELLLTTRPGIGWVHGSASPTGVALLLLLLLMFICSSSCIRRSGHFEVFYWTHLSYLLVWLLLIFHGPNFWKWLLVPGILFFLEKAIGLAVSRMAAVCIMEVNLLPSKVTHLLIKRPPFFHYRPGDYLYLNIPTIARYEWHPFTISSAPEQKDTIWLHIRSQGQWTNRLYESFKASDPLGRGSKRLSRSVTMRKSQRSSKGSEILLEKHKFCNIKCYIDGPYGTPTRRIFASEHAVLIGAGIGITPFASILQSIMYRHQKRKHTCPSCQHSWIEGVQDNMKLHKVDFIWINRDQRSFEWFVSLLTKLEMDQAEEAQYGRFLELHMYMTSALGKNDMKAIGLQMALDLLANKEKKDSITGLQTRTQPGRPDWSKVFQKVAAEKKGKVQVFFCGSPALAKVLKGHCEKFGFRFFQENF
NADPH oxidase 4 (Homo sapiens), sequence (Q9NPH5 whole entry, looked up): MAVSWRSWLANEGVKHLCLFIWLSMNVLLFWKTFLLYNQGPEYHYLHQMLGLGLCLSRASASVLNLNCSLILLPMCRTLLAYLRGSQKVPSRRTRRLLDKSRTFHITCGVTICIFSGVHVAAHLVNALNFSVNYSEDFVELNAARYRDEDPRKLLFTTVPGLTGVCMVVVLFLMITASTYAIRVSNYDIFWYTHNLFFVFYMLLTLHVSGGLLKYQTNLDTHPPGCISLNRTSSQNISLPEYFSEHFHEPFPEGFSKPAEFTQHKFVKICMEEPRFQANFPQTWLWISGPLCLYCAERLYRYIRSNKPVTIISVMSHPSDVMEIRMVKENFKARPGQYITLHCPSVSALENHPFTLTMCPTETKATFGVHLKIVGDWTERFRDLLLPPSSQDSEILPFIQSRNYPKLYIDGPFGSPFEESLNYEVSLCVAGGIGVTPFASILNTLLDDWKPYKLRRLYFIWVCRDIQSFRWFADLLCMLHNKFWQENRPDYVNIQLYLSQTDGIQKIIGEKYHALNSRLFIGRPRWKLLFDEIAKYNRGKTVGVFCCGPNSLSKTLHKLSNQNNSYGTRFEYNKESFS
NADPH oxidase 2 (Homo sapiens), sequence (P04839 whole entry, looked up): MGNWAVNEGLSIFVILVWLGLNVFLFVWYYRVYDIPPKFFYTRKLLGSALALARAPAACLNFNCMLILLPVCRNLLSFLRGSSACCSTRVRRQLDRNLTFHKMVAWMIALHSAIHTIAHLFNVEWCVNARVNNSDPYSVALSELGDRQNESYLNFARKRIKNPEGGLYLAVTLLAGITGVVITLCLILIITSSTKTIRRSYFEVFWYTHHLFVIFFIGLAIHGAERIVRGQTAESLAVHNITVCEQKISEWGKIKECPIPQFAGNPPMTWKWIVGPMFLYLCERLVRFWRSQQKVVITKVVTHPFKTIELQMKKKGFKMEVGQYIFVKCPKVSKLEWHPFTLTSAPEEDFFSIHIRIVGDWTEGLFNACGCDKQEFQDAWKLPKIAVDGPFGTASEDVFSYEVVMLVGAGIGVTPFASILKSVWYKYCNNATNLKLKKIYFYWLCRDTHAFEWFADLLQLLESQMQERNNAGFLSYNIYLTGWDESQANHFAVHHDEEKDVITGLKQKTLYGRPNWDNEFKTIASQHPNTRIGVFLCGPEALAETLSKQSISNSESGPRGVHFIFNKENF

With `CCCNC(=O)[C@@]1(C)c2ccccc2C(=O)N(c2ccc(C)cn2)[C@H]1c1ccc(CO)cc1`, the z-score in [1] was -0.819 (inactive); in [3], 1.57 (inactive); in assay [4] it was 0.123 (inactive); in assay [5], 0.181 (inactive); in assay [6], 0.0101 (inactive); in assay [7], 0.426. Moreover, the z-score is -1.23 (inactive) in assay [8]; 0.155 (inactive) in assay [9]; 0.238 in assay [10]; 0.666 in assay [11]; 0.343 in assay [12]; -0.146 in assay [13]. Also, the z-score was -0.108 in [14]; 0.526 in assay [15]; 0.204 in assay [16]; -0.0622 (inactive) in [17]; 0.0215 in [18]; 0.43 in assay [19]. Besides, the z-score in assay [20] was -0.407 (inactive). Moreover, the composite z-score in [2] was 0.0533.

`C=C(COC)/C(=C/C[C@H](OC(=O)c1ccncc1)c1ccc(CO)o1)c1cnc2ccccc2c1`: the z-score is -0.504 (inactive) in [1]; 6.19 (inactive) in assay [3]; 0.807 (inactive) in assay [4]; 1.35 (inactive) in assay [5]; 0.307 (inactive) in assay [6]; -0.959 in assay [7]. Further, the z-score in [8] was 1.13 (inactive); in assay [9], -0.163 (inactive); in [10], -0.377; in [11], 0.349; in [12] it was -0.474; in assay [13], -0.439. Also, the z-score in assay [14] was -1.41; in [15], -0.366; in assay [16], -1.06; in assay [17], -0.582 (inactive); in assay [18], 0.178; in assay [19] it was -0.592. Moreover, in assay [20], the z-score was -0.319 (inactive). The compound further came in with a composite z-score in assay [2] of 0.213.

`CC[C@@H]1C=C(C(=O)O)[C@H](c2ccc(C#N)cc2)N1S(=O)(=O)c1ccc(C)cc1`: the z-score in assay [1] was -0.29 (inactive); in assay [3] it was 1.48 (inactive); in assay [4] it was 0.544 (inactive); in [5], -0.158 (inactive); in assay [6], 0.192 (inactive); in assay [7] it was -0.436. For the same compound, the z-score in [8] was 0.452 (inactive); in assay [9], -0.156 (inactive); in [10], -0.848; in assay [11], -0.484; in assay [12] it was -0.364; in [13], -1. Also, the z-score is 0.492 in assay [14]; -0.95 in assay [15]; -0.968 in assay [16]; -0.552 (inactive) in [17]; 0.875 in [18]; -1.06 in [19]. In addition, the z-score in [20] is -0.858 (inactive). Moreover, the composite z-score in assay [2] came to 0.276.

On to `C=CCC(OC(C)=O)[C@@H]1[C@@H](N(Cc2ccc(-c3cccc(C(F)(F)F)c3)o2)C(=O)c2ccc(-c3ccccc3)cc2)c2cc(OCCCO)ccc2N1C(=O)Cc1ccc2ccccc2c1` (stereo not given in full), for which the z-score was -0.75 (inactive) in assay [1]; 0.702 (inactive) in [3]; 0.609 (inactive) in assay [4]; 0.191 (inactive) in assay [5]; 0.532 (inactive) in assay [6]; 0.0285 in assay [7]. The z-score in assay [8] was -1.34 (inactive); in assay [9] it was -1.69 (inactive); in assay [10], -0.791; in assay [11], -0.713; in [12], 1.22; in assay [13], 0.374. The z-score in assay [14] is 0.502; in assay [15] it was -1.15; in [16] it was 1.66; in [17] it was 0.437 (inactive); in assay [18] it was -0.807; in assay [19] it was 0.0299. Besides, in assay [20], the z-score was 0.378 (inactive). Moreover, in assay [2], the composite z-score turned out to be 0.0451.

As to `C=CCC(OC(C)=O)[C@@H]1[C@@H](N(Cc2ccc(-c3cccc(C(F)(F)F)c3)o2)C(=O)Cc2ccc(OC)cc2)c2cc(OCCCO)ccc2N1C(=O)c1ccc(-c2ccccc2)cc1` (stereo not given in full), the z-score is -1.12 (inactive) in [1]; 0.922 (inactive) in assay [3]; -0.393 (inactive) in assay [4]; 1.81 (inactive) in assay [5]; 0.0651 (inactive) in assay [6]; -0.199 in [7]. The z-score was -1.2 (inactive) in assay [8]; -1.15 (inactive) in assay [9]; -1.35 in assay [10]; 0.095 in [11]; 0.647 in assay [12]; 0.926 in assay [13]. In addition, the z-score is -0.681 in assay [14]; -1.93 in [15]; 3.55 in [16]; -0.645 (inactive) in [17]; 0.498 in [18]; 0.504 in assay [19]. Also, the z-score in assay [20] was -1.71 (inactive). This compound showed a composite z-score in [2] of 0.235.

Regarding `CC1CC/C=C\[C@H]2OC34C=CCN(c5ccc(Cl)cc5)C(=O)[C@H]3N(C(C)CO)C(=O)[C@]4(C)C2C(=O)O1` (stereo not given in full), the z-score in assay [1] was 0.346 (inactive); in assay [3], 0.685 (inactive); in assay [4], 0.67 (inactive); in assay [5] it was 0.335 (inactive); in [6], 0.281 (inactive); in [7], 0.116. Besides, the z-score in [8] is 0.889 (inactive); in assay [9], -0.383 (inactive); in assay [10], 1.17; in assay [11], 0.924; in assay [12] it was -0.761; in assay [13] it was 1.24. The z-score was 1.31 in assay [14]; 0.37 in assay [15]; 0.807 in assay [16]; -0.29 (inactive) in [17]; -0.0845 in assay [18]; -0.723 in assay [19]. In addition, the z-score in assay [20] was 0.0378 (inactive). The composite z-score in assay [2] was -0.284.

In the case of `CCCCC=C[C@@H](NC(=O)OCc1ccccc1Cl)c1ccccc1`, the z-score in [1] is -2.07 (inactive); in assay [3], 0.278 (inactive); in assay [4], 0.894 (inactive); in assay [5], 0.806 (inactive); in assay [6] it was 0.887 (inactive); in assay [7], -0.0327. Further, the z-score in assay [8] was 0.027 (inactive); in [9], -0.52 (inactive); in assay [10], 1.24; in assay [11], -1.28; in assay [12], -1.2; in [13] it was -0.661. The z-score is -0.919 in assay [14]; -0.871 in assay [15]; 0.359 in assay [16]; -0.337 (inactive) in [17]; -0.623 in [18]; -1.03 in [19]. Moreover, in [20], the z-score was 0.297 (inactive). For the same compound, the composite z-score in [2] stood at 2.4.

Turning to `CCCCCN1CC=CC23O[C@@H]4C=CCCOC(=O)C4[C@H]2C(=O)N(CCCCCCO)[C@@H]3C1=O` (stereo not given in full), the z-score is 0.457 (inactive) in assay [1]; 1.07 (inactive) in assay [3]; 0.705 (inactive) in [4]; 1.01 (inactive) in [5]; 0.407 (inactive) in assay [6]; 1.59 in [7]. For the same compound, the z-score in assay [8] is 1.27 (inactive); in assay [9] it was -0.0418 (inactive); in assay [10], 2.08; in assay [11] it was -0.182; in assay [12], -0.131; in [13], 0.28. The z-score in assay [14] is 0.762; in assay [15], 0.494; in [16] it was 0.306; in assay [17], 0.737 (inactive); in assay [18], 0.548; in assay [19], -0.823. The z-score in assay [20] was 0.229 (inactive). Moreover, the composite z-score in [2] was -0.324.

For `CCOC(=O)C[C@H]1[C@H](OC(=O)Cc2ccc3c(c2)OCO3)[C@@H](NC(=O)C2CCCCC2)c2cc(OCCCO)ccc2N1C(=O)c1ccccc1`, the z-score in assay [1] is 2.81 (inactive); in [3], 1.27 (inactive); in assay [4], 0.569 (inactive); in assay [5], -0.481 (inactive); in assay [6], 0.0872 (inactive); in [7], 0.524. For the same compound, the z-score in assay [8] is -0.233 (inactive); in assay [9], 0.636 (inactive); in assay [10], -0.206; in [11], 1.99; in assay [12], -0.193; in assay [13] it was -0.0568. Further, the z-score in [14] was 0.567; in assay [15] it was -0.354; in assay [16], 1.69; in [17], 0.247 (inactive); in assay [18] it was 0.0348; in assay [19], 0.137. Also, the z-score in assay [20] was 0.745 (inactive). In addition, the composite z-score in assay [2] was -0.06.

The values are drawn from PubChem BioAssay.
